Laboratory results published in PubChem BioAssay (NCATS).
Inconclusive results are not listed. Values without a mark were called inactive. The source made the active and inactive calls. Calls come from the whole dose curve; as a rule, active = well fitted inhibition curve with a large enough effect; inconclusive = small, poorly fitted or top-dose-only effect; inactive = no such curve, though single readings can be large or run the other way.

Tested on: Zika virus NS2B-NS3 protease (unlinked complex)
Assay: Primary screen GU Rhodamine qHTS for Zika virus inhibitors: Unlinked NS2B-NS3 protease assay (AID 1347159); note: nearly all actives have a fitted effect of over 60% in size
Details: Recombinant ZIKV NS2B-NS3 protease, Rhodamine110 substrate fluorescence; series mostly up to 107 µM; activity change, negative = inhibition: at the top concentration
Summary of the method: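 Noncovalent NS2B hydrophilic domain/NS3 protease complex (25 nM final) in 10 mM Tris-HCl pH 8.0, 0.01% Tween 20, preincubated 15 min with compounds (up to 114 microM), then 1.5 microM Rhodamine110 substrate. Fluorescence change over 15 min fitted to 4-parameter Hill.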
% is set by controls: 0 for no effect and ±100 for the full control effect; potency is the fitted concentration of half-maximal effect.

Point of comparison: `COC1CC(O[C@H]2CC[C@@]3(C)C(=CC[C@]4(O)C3[C@H](O)[C@@H](O)[C@]3(C)[C@@H]([C@H](C)O)CC[C@@]34O)C2)OC(C)C1OC1CC(OC)C(OC2CC(OC)C(OC3OC(C)C(OC4OC(CO)C(O)C(O)C4O)C(OC)C3O)C(C)O2)C(C)O1` (stereo partly specified), “activity change, negative = inhibition” value 22.8% [at 32.5 µM]. Against it:
- C/C=C(\C)C(=O)OC[C@H]1O[C@@H](O[C@H]2[C@@H](O[C@H]3O[C@H](CO)[C@@H](O)[C@H](O)[C@H]3O[C@@H]3O[C@H](CO)[C@@H](O)[C@H](O)[C@H]3O)O[C@H](COC(=O)/C(C)=C/C)[C@@H](O)[C@@H]2O)[C@H](O)[C@@H](O)[C@@H]1O — lower, 4.08% [at 32.5 µM]

Point of comparison: `COc1ccc(-c2ccn(CC[C@](C)(C(=O)NO)S(C)(=O)=O)c(=O)c2)c(F)c1`, “activity change, negative = inhibition” value -18.5%. Against it:
- O=C(O)c1ccc(NC(=O)[C@H](CC2CCCC2)n2cnc(C(F)(F)F)c2)nc1 — higher, -16.2%
- Cc1c(C)c(NCC(=O)N(C)C2CCN(Cc3ccc(C(N)=O)cc3)CC2)c(C)c(C)c1N — higher, 11.8%
- Nc1c(-c2ccccc2)nc(Cl)c2c(O)n[nH]c(=O)c12 — higher, -2.53%
- CCCN1CCC[C@@H](c2cccc(S(C)(=O)=O)c2)C1 — higher, 8.95%
- Nc1ncnc2c1C(=O)N(c1ccc(C3CCC(CC(=O)O)CC3)cc1)CCO2 (stereo unspecified) — higher, -10%
- O=C(O)c1cc(C(F)(F)F)ccc1N1CC[C@H](OCc2ccccn2)C1 — higher, 126%

With `CCC(C)/C=C(C)/C=C/C(=O)C1CCC(O)C(C)(O)C1=O` (stereo unspecified) the Potency was 17.8 µM (active).

`OC[C@H]1O[C@@H](O[C@H]2[C@H](O)[C@@H](CO)O[C@@H](OCc3ccccc3)[C@@H]2O[C@@H]2OC[C@](O)(CO)[C@H]2O)[C@H](O)[C@@H](O)[C@@H]1O` was tested, and the “activity change, negative = inhibition” value was 4.91% [at 57.1 µM].
